# Assay results from PubChem BioAssay AID686954 (Sanford-Burnham Center for Chemical Genomics, 2013).
# Hit rate of the full screen: of about 30,000 compounds, about 240 (0.8%) were called active. Only a selection was taken, and actives are over-represented in it overall. Unmarked numbers belong to inactive results.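 How the source made its calls: active means at 10 µM dose, at least 30% inhibition, measured as corrected fluorescence normalized to stimulator and neutral control wells; inactive means the rest.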 Peptide text beside a SMILES is read from it. * marks the point of attachment. Bz = O=C(c1ccccc1)*
# Molecular target: Protein artemis (Homo sapiens) (UniProt Q96SD1)
# Sequence (Q96SD1 whole entry, looked up): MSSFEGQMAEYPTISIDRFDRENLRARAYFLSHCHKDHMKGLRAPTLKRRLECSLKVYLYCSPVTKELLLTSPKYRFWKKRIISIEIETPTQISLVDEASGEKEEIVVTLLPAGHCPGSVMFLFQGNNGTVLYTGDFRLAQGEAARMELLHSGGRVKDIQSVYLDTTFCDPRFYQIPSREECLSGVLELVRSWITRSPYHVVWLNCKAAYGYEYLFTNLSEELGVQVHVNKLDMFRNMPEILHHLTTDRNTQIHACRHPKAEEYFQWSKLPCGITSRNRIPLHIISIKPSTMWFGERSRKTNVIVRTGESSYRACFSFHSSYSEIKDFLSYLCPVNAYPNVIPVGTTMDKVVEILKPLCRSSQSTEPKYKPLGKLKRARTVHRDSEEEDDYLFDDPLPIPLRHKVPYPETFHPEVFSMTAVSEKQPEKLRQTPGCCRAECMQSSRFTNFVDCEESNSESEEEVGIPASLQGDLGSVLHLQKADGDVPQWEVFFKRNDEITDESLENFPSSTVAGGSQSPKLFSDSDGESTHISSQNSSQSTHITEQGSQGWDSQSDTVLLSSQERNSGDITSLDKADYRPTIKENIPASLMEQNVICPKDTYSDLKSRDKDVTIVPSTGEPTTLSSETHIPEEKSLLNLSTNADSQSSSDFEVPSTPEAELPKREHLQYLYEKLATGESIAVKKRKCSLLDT
# Assay: blockers of Artemis DNA hairpin overhang cleavage – biochemical, fluorescence intensity, FAM/BHQ-1 hairpin substrate, primary screen (AID 686954)
# Settings: recombinant Artemis, quenched FAM hairpin cleavage fluorescence; at 10 µM; hits give high values
row,Structure (SMILES),inhibition
1,COCc1cc(C)nc2sc(C(=O)NC3CCCCC3)c(N)c12,-2.12%
2,COc1ccc(-c2noc(-c3ccc(C)cc3)n2)cc1,0.23%
3,CCC(=O)NNc1cc(=O)c2c(=O)n(C)c(=O)n(C)c2[nH]1,0.17%
4,Cc1nn(Cc2ccccc2Cl)c(C)c1NC(=O)Cn1nc([N+](=O)[O-])c(Cl)c1C,1.31%
5,Cc1ccc(NC(=S)NC(=O)c2ccc(-c3ccccc3)cc2)c(C)c1,8.05%
6,O=C(Nc1ccc2c(c1)CCC2)c1cccc(S(=O)(=O)N2CCN(c3ccc(F)cc3)CC2)c1,2.72%
7,Cc1ccc(Cn2c(NC(=O)c3ccco3)nc3ccccc32)cc1,0.73%
8,Cc1c(C(=O)NCc2ccccc2)cnn1-c1ccccc1,0.06%
9,COC(=O)C(C(=O)Nc1cccc(C)n1)C1CCCCCC1 (stereo not drawn),-2.41%
10,COc1ccc(Cc2nnnn2CC(=O)O)cc1,3.92%
11,CS(=O)(=O)n1nc(-c2ccccc2)nc1NCc1ccco1,-21.9%
12,O=C(NC1CCC(O)CC1)c1ccc(S(=O)(=O)NCc2ccco2)cc1 (stereo not drawn),-0.49%
13,CCOC(=O)C1CCc2nc3ccccc3c(=O)n21 (stereo not drawn),-9.86%
14,Nc1c(-c2ccc(F)cc2)cnn1C1CCS(=O)(=O)C1 (stereo not drawn),-12.3%
15,Cc1cccc(N2CCN(C(c3ccc(N(C)C)cc3)c3nnnn3C(C)(C)C)CC2)c1C (stereo not drawn),4.46%
16,CN1CCN(S(=O)(=O)c2ccc(N3CCN(S(=O)(=O)c4cccs4)CC3)nc2)CC1,-9.36%
17,Cc1ccc2nc(SC(C)C(=O)NCc3ccco3)[nH]c2c1 (stereo not drawn),4.88%
18,S=C(NCCC1=CCCCC1)Nc1ccccc1,3.85%
19,CC(C)NC(=O)CSc1ccccc1C(=O)NCc1ccc2c(c1)OCO2,-4.49%
20,C=CCNc1cnn(-c2ccc(C)cc2)c(=O)c1Cl,3.95%
21,CCCC(C)n1[nH]c(=O)c2c(C)cc(C)nc21 (stereo not drawn),0.53%
22,Cc1cc(C)n2nc(C(=O)NC(C)(C)C)nc2n1,-8.47%
23,CCOCC(=O)Nc1cc(OC)c(Cl)cc1OC,-5.52%
24,O=S(=O)(c1cccc2nonc12)N1CCN(c2cccc(Cl)c2)CC1,-9.46%
25,Cc1ccc(Cn2c(C)nc3c(c2=O)c2nc4ccccc4nc2n3Cc2ccco2)cc1,40.3% (active)

row,Structure (SMILES),inhibition
1,CCOc1c(Cl)cc(/C=N/O)cc1OC,-3.96%
2,Cc1ccc(NC(=O)Nc2ccc3oc(C)nc3c2)cc1,4.51%
3,CCCC(C(=O)NCc1ccco1)N(C(=O)CNS(=O)(=O)c1ccccc1)C1CCCC1 (stereo not drawn),9.71%
4,O=C(CN(Cc1ccccc1)C(=O)c1ccc2c(c1)OCCO2)NCc1ccc2c(c1)OCO2,-2.04%
5,Cc1oc2nc(SCC(=O)NCc3cccnc3)nc(N)c2c1C,2.99%
6,O=C(COc1ccc(/C=N/NS(=O)(=O)c2ccccc2)cc1)NCCc1ccccc1,5.78%
7,CC(=O)c1ccc(Cc2ncc(C(F)(F)F)cc2Cl)s1,-6.84%
8,Cc1nnc(NC(=O)CCCOc2ccccc2)s1,-2.98%
9,Cc1ccc(NC(=S)NC2CCCC2)cc1,1.01%
10,Cc1ccccc1OC(=O)Cn1c(C(F)(F)F)nc2ccccc21,1.38%
11,CC1CCN(CC(=O)c2c[nH]c3ccccc23)CC1,-3.18%
12,O=C1CC(C(F)(F)C(F)(F)C(F)(F)C(F)(F)F)=Nc2ccccc2N1,-10.2%
13,Cc1ccc(N2CCN(C3=NC(=O)/C(=C\c4cccs4)S3)CC2)cc1,30.4% (active)
14,Cc1cc(-c2ccccc2)n2nc(C)c(-c3ccccc3)c2n1,-3.76%
15,N#C/C(=C(/O)COc1cccc2ccccc12)c1nc2ccccc2[nH]1,-3.72%
16,COc1ccc(-c2n[nH]c(C)c2-c2ccc(OC)c(OC)c2)c(O)c1,-3.87%
17,COc1ccc(C(=O)Oc2cc(/C=N/NS(=O)(=O)c3ccc(C)cc3)ccc2OC)cc1,4.47%
18,Cc1nn2c3ccccc3nc2n(C)c1=O,0.11%
19,CCN(CC)Cc1cc(C(C)=O)ccc1O,-4.35%
20,Cc1sc(NC(=O)C2C3CCC(O3)C2C(=O)O)c(C(=O)OC(C)C)c1-c1ccc(Cl)cc1 (stereo not drawn),34% (active)
21,O=C(NC(Cc1ccccc1)C(=O)N1CCCC1C(=O)O)c1ccccc1 (stereo not drawn) (Bz-Phe-Pro-OH; configuration not given here),3.37%
22,COc1ccc(OC)c(Nc2nc(-c3ccc(O)c(O)c3)cs2)c1,42.1% (active)
23,COc1ccc(CN2CCn3ncc(C(=O)Nc4ccc(Cl)cc4Cl)c3C2=O)cc1,-5.33%
24,CC(=O)Cc1nsc(NC(=O)c2ccc(COc3ccc(C)cc3)o2)n1,-5.26%
25,O=C(c1ccccc1)C(Cn1cncn1)C(Sc1ccccc1)c1ccccc1 (stereo not drawn),7.82%

row,Structure (SMILES),inhibition
1,CCC(C)NC(=O)c1cc(Cl)ccc1OC (stereo not drawn),1.25%
2,CCOc1cccc(C(=O)Nc2cnn(Cc3ccccc3)c2)c1,0.76%
3,Clc1cccc(-c2nc3nc4ccccc4nc3n2Cc2ccco2)c1,27%
4,NC(=O)C1CCN(C(=O)c2ccc(C(F)(F)F)cc2)CC1,-5.95%
5,O=C(COc1ccc2oc3c(c2c1)CCCC3)Nc1ccccn1,-4.41%
6,Cc1cccc(NC(=S)Nc2ccc(Br)cc2)c1,-9.18%
7,CC(C)C(c1nnnn1CCc1ccccc1)N1CCN(C(=O)c2ccco2)CC1 (stereo not drawn),-0.73%
8,CSc1ccc(C#N)cc1NC(=O)c1cccc(Cl)c1,-11%
9,O=c1c2ccccc2nc2n1C(CSc1ccc(Cl)cc1)CN2 (stereo not drawn),3.79%
10,CN1CCN(Cc2c(O)ccc3c2oc(=O)c2ccccc23)CC1,-4.24%
11,CCN1CCN(C(=O)C2(NC(=O)Nc3cccc(F)c3)CCCCC2)CC1,-5.76%
12,COc1ccc(C2C(C(C)=O)=C(O)C(=O)N2c2nccs2)cc1 (stereo not drawn),-6.55%
13,COCCNc1nc(-n2nc(C)cc2C)nc2sc3c(c12)CCCC3,52.7% (active)
14,Cc1ccccc1NC(=S)Nc1cccc([N+](=O)[O-])c1,2.56%
15,c1ccc(-c2nccc(-c3ccc(-n4cnc5ccccc54)cc3)n2)nc1,100% (active)
16,CCOc1ccc(-c2c(C)n([O-])c3c([n+]2=O)CCCC3)cc1,-6.29%
17,O=C(c1ccccc1Oc1ccccc1)N1CCN(c2ccc(F)cc2)CC1,10.1%
18,Cc1ccc(OCCCC(=O)N2CCOCC2)c(C)c1,-3.31%
19,CSc1nc(C)cc(SC(C(C)=O)C(=O)Nc2ccccc2)n1 (stereo not drawn),-3.91%
20,COC(=O)c1sccc1-n1cccc1C(=O)C(=O)N1CCCCC1,-4.39%
21,COc1ccc(-c2nc3ccccc3n2CCC(C)C)cc1OC,7.4%
22,COC(=O)C1=C(Nc2ccc(OC)cc2)C=C(C)C(C(=O)OC)C1c1ccc(C)cc1 (stereo not drawn),-2.07%
23,CCSc1nnc(NC(=O)Cc2ccccc2OC)s1,2.36%
24,COc1ccc(CC(=O)Nc2nc3n(n2)C(c2ccccc2)CC(=O)N3)cc1OC (stereo not drawn),-12.5%
25,CCOC(=O)C(=CNc1cccc(C)n1)C(=O)OCC,-3.58%

row,Structure (SMILES),inhibition
1,COc1ccc(/C=C2/S/C(=N/N=C3\CC4CCC3(C)C4(C)C)NC2=O)cc1 (stereo not drawn),7.63%
2,COc1cccc(/C=N\Nc2nncc(-c3ccccc3)n2)c1,2.99%
3,CCN(Cc1ccncc1)C(=O)c1cccc(S(=O)(=O)N2CCOCC2)c1,-1.99%
4,CC(=O)NNc1cc(=O)c2c(=O)n(C)c(=O)n(C)c2[nH]1,1.01%
5,c1ccc(Nc2nc(-c3ccncc3)cs2)nc1,-4.36%
6,Cn1c(=O)c2c(n(Cc3ccccc3)c1=O)NC(=O)C2CC(=O)N1CCc2ccccc2C1 (stereo not drawn),6.23%
7,O=C(/C=N/O)Nc1ccccc1,16.8%
8,O=C1OC(c2ccc(Cl)cc2)=N/C1=C\c1cccnc1,-6.03%
9,O=C(Nc1ccccc1Cl)O/N=C(/c1ccccc1)c1ccccn1,6.79%
10,CC(=O)N/C(=C/c1ccc(Cl)cc1)C(=O)NCCc1c[nH]c2ccccc12,-1.86%
11,Cc1cc(N2C(=O)C(=O)/C(=C(/O)c3ccc(Cl)cc3)C2c2cccc(Br)c2)no1 (stereo not drawn),40% (active)
12,Cc1ccc(C(=O)OC2=CC(=O)CC(C)(C)C2)cc1,-0.31%
13,CC(C)OC(=O)CN1C(=O)c2ccccc2C1=O,-7.81%
14,O=C(/C=C/c1ccccc1)c1ccoc1,-1.46%
15,COc1ccc(C(=O)N2CC3(C)CC2CC(C)(C)C3)cc1OC (stereo not drawn),-3.98%
16,CC1(C)Cc2ccccc2-c2nnc(-c3cccc(O)c3)n21,-6.85%
17,Cc1c(NC(=O)c2cc(-c3ccc(Cl)s3)nc3ccccc23)c(=O)n(-c2ccccc2)n1C,11.2%
18,Cc1nnc(SCC(=O)NCCOc2ccc(Cl)cc2)n1-c1ccccc1,-3.78%
19,Cc1ccc(/C=N\n2c(-c3ccccc3)n[nH]c2=S)s1,4.19%
20,CCCc1ccc(OCc2ccc(C(=O)N/N=C/c3cccc([N+](=O)[O-])c3)o2)c(OC)c1,-9.45%
21,COc1cccc(-c2cc(C(=O)N/N=C/c3ccc(OC)c(COC(C)=O)c3)c3ccccc3n2)c1,9.16%
22,O=C(Nc1nnc(SCc2ccccc2)s1)c1ccco1,12.4%
23,COc1ccc(-c2c(C(C)=O)c(C)nc3sc4c(=O)n(-c5ccc(C)cc5)nnc4c23)cc1,11.3%
